LmPK inhibitor: blocks Leishmania mexicana pyruvate kinase activity; 290,000 tested, 0.37% active; AID 1721; Potency, µM (series often up to 57.5 µM), most hits filed as inhibitors; Q27686; purified LmPK, Kinase-Glo ATP luminescence, 1 h
Target sequence (Q27686 whole entry, looked up): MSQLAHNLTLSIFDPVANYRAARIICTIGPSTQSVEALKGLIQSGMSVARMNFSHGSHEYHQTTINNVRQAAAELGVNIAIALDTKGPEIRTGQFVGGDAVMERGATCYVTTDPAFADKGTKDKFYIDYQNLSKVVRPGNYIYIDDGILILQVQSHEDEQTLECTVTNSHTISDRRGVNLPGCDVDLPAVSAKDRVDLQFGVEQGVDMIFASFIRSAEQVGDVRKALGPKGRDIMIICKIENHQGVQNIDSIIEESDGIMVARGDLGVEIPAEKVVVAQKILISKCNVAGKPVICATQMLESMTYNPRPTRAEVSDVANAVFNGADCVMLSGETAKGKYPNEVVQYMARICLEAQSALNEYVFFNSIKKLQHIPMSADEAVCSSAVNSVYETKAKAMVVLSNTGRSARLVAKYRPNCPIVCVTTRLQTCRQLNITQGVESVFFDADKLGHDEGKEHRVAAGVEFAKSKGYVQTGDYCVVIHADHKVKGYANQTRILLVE
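Kinase-Glo luminescence read after 1 h RT reaction of 0.1 nM LmPK with 0.5 mM PEP and 0.1 mM ADP. Activity scaled between uninhibited and enzyme-free controls.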
Shiga toxin inh: Shiga toxin inhibition | inhibition, % at 38.7 µM | 290,000 tested, 9.2% active | Vero cells, Shiga toxin protein synthesis inhibition reporter; in the data active = inhibition mostly above about 28%, no sharp cut-off; inactive = mostly below about 43%
Pf growth 48h: P. falciparum growth inhibition at 48 hours (one generation). P. falciparum luciferase growth in erythrocytes, 48 h. Potency, µM (top dose mostly 28.7 µM), usual class: inhibitors. 310,000 tested, 5.9% active. AID 504832
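A one-generation exposure of luciferase-tagged malaria parasites in RPMI 1640/Albumax erythrocyte culture, 37 C and 5% CO2. Inhibition is inferred from decreased luminescence after adding detection reagent.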
Cycloheximide cs: counter-screen hit for Shiga toxin inhibitors, cycloheximide. max response, %. cell reporter, cycloheximide protein synthesis inhibition counterscreen. 300,000 tested, 12% active; in the data active = max response mostly above about 13%, no sharp cut-off; inactive = mostly below about 14%; note: read at 38.3 µM for the half of the compounds with a filed dose
Pf growth 96h: inhibits malaria parasite growth, 96 h. P. falciparum luciferase reporter growth, 96 h. Potency, µM (top dose mostly 28.7 µM), usual class: inhibitors. 320,000 tested, 6.9% active
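Erythrocytes infected with luciferase-expressing P. falciparum were dispensed at 2% hematocrit and 0.05% parasitemia (final), then incubated with compounds 96 hours at 37 C in 5% CO2. Luminescence after detection reagent addition reported growth.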
A number is an active result; n = inactive; u = inconclusive; x = no result given; + = active, no number; [ ] = another dose, or the depositor's remark. Sampled rows, rich in hits. Any-hit rate of the full collection: about 22%. Unless noted, calls come from the whole dose curve; as a rule, active = well fitted inhibition curve with a large enough effect; inconclusive = small, poorly fitted or top-dose-only effect, or another doubt; inactive = no such curve, though single readings can be large or run the other way.

SMILES	LmPK inhibitor	Shiga toxin inh	Pf growth 48h	Cycloheximide cs	Pf growth 96h
Cc1csc(NC(=O)c2ccccc2C(=O)O)n1	n	n	n	n	x
Nc1nc(CSc2nc3ccccc3s2)nc(Nc2ccccc2)n1	n	n	n	21	n
ON=C1c2ccccc2-c2ccccc21	n	23.5	x	24.5	n
CCN(CC)CCNc1nc2c(c(=O)[nH]c(=O)n2C)n1CC(O)COc1ccc(Cl)cc1Cl (stereo not given)	n	n	u	n	12µM
O=C(NC(C1CC1)C1CC1)C1CCC(=O)N(CCCN2CCCC2=O)C1 (stereo not given)	n	n	n	16.9	n
CN(c1ccccc1C(=O)O)S(=O)(=O)c1ccc2[nH]c(=O)oc2c1	x	x	n	x	n
O=C(Nc1cccc(-c2cn3ccccc3n2)c1)C1CC1	n	46	n	35	n
O=C(CSc1cn(CCNC(=O)c2ccccc2)c2ccccc12)NCc1ccco1	n	53	x	36	u
COc1ccc2c(c1OC)C(=O)N(c1cccc(/C=C/C(=O)O)c1)C2	n	n	n[0.00184 µM]	n	n
Cc1cc(C)n2nc(C)c(-c3ccc(Cl)cc3)c2n1	n	n	n	n	n
O=C(Nc1ccc(C(F)(F)F)cc1)C1CCN(c2cnccn2)CC1	n	n	u	n	n
CC1CCCCN1C(=O)Cc1ccc(Cl)cc1 (stereo not given)	n	n	n	13.6	n
O=C(COC(=O)C1=COCCO1)Nc1ccccc1OC(F)F	n	n	n	n	n
O=C(C[n+]1cccc(Br)c1)c1ccc(-c2ccccc2)cc1	n	n	n	22.1	n
CCO[C@@H]1OC(C(=O)Nc2ccccc2)=C[C@H](c2csc3ccccc23)[C@H]1CCCO	n	n	7.4µM	n	u
Cc1cccc(-n2ncc3c(NCc4ccco4)ncnc32)c1	n	64	n	35	n
O=C(NCCc1ccccc1)C1CCCN(S(=O)(=O)c2cccc3nonc23)C1 (stereo not given)	n	n	x	n	x
COc1ccc(Cn2c(O)c(C=Nc3ccc(OC)cc3)c3ccccc3c2=O)cc1	n	n	n	n	n
O=C(CCN1C(=O)c2ccccc2S1(=O)=O)Nc1nc2c(s1)CCCC2	n	122.0	n	17.8	n[5.75 µM]
O=C(NCc1c(Cl)cccc1Oc1ccccc1)c1ccccc1	n	n	n	n	u
COc1cc(OC)cc(-c2nnc(SCc3cccnc3)o2)c1	n	n	n	17.0	u
Cc1ccc(NC(=S)NC(=O)c2ccc(F)cc2)cc1S(=O)(=O)Nc1ccccc1Cl	n	n	n	n	n
OCc1cnc[nH]1	n	n	u	n	9.3µM
O=C(C1=C[C@H](c2csc3ccccc23)C[C@H](OCc2ccc(CO)cc2)O1)N1CCN(Cc2ccccc2)CC1	n	n	u	n	9.3µM
O=C(NC1CCS(=O)(=O)C1)c1cccc(Cl)c1 (stereo not given)	x	x	n	x	n
SMILES	LmPK inhibitor	Shiga toxin inh	Pf growth 48h	Cycloheximide cs	Pf growth 96h
O=C(c1ccc(CS(=O)Cc2ccc(Cl)cc2)o1)N1CCN(c2ccccn2)CC1 (stereo not given)	n	n	n	n	10µM
Cc1cccc2nc(-c3ccccc3)nc(N[C@@H](CO)c3ccccc3)c12	n	n	13µM	n	13µM
CCN(CC)CCN1C(=O)C(O)=C(C(=O)c2cccs2)C1c1ccc(C)o1 (stereo not given)	n	27	n	22	u
c1ccc(-c2cnc(-c3cccnc3)o2)cc1	n	n	n	49.4	n
O=C(Nc1ccc2ccccc2c1)c1ccc(Cl)cc1	n	68.1	n	40.6	5.22µM
Cc1cc2cc(CNC(=O)c3cc4ccccc4o3)ccc2n1C	n	n	11.7µM	n	14.7µM
O=C1CC(c2ccccc2)=Nc2ccccc2N1	n	n	x	n	n
Cn1c(SCC(=O)c2ccc(-c3ccccc3)cc2)nnc1-c1ccco1	n	29	n	28	n
COc1ccc2nc3cc(Cl)ccc3c(Nc3cc(C(C)C)c(O)cc3C)c2c1	n	27	0.021µM	n	0.066µM
CCc1nnc(NC(=O)C2CCCN(c3nc(C)cc(C)n3)C2)s1 (stereo not given)	n	n	n	n	4.7µM
Cc1ccc(NC(=O)/C=C/c2cccc([N+](=O)[O-])c2)nc1	n	n	n	n	n[5.75 µM]
c1ccc(Nc2nc(-c3cccs3)cs2)nc1	u	88	n	33	u
CC1(C)CC(=O)C2=C(C1)Nc1ccccc1NC2c1ccc(F)cc1 (stereo not given)	n	n	n	n	n
Cc1ccc2c(=O)c(C(=O)NCc3cccs3)c[nH]c2c1	n	51	u	23	n
Cc1ncc(CN2CCCC(CCC(=O)NCc3ccc(F)c(F)c3)C2)s1 (stereo not given)	n	n	n	n	u
O=C(Cn1cnc2ccccc2c1=O)NCc1cccs1	n	n	n	n	n
CO/N=C(\Cn1ncc(N2CCCC2)c(Br)c1=O)c1ccc(Cl)cc1	n	n	u	n	x
O=C(O)c1cc(/C=C/c2ccc(N3CCOCC3)c([N+](=O)[O-])c2)nc2ccccc12	u	n	n	n	n
CCOC(=O)N1CCN(C(=O)COC(=O)C2CCN(S(=O)(=O)c3ccc(C)c(C)c3)CC2)CC1	x	x	n	x	n
COc1ccc(OC)c(NC(=O)CSc2nncc(=O)n2N)c1	n	n	n	n	n
CC(C)OC(=O)c1c(NC(=O)Cn2cnc([N+](=O)[O-])n2)sc2c1CCCC2	n	n	u	n	7.4µM
CC1CCCCN1C(=O)C1CC(c2ccc(F)cc2)=NO1 (stereo not given)	n	90	n	59	u
CC(C)OP(=O)(OC(C)C)C(NC(=O)c1cccc([N+](=O)[O-])c1)C(N)=O (stereo not given)	n	n	x	n	n
COc1ccc(C)cc1NC(=O)C1CCN(C(=O)c2ccc(C(C)(C)C)cc2)CC1	n	n	u	n	n
C=CC1=C2C=C(C3CC3)N(CCN3CCOCC3)C=C2C(=O)C(C)(OC(=O)c2ccco2)C1=O (stereo not given)	n[11.5 µM]	x	x	x	x
C/C(=N/NC(=O)c1ccc2c(c1)OCO2)c1ccc(NC(=O)c2ccc(F)cc2)cc1	n	40.1	n	34.3	n
Cc1cc2c3c([nH]c2cc1S(=O)(=O)NCCCOC(C)C)CC(C)(C)CC3=O	n	n	u	n	n
